Consider 27 compounds from PubChem BioAssay AID1259343 (VanderVen Lab, College of Veterinary Medicine, Cornell …, 2017).

Structures are written as SMILES. Among all 6,200 compounds or so, about 2,900 (47%) were called active. So high a share suggests a set chosen from earlier hits. Some of the results follow. A number with no mark means an inactive call. No stated cut-off is given here; in the data, active means inhibition above about 50%; inactive means the rest.

For orientation: inhibition means the relative decrease from the control value, in per cent.

The nature of this experiment: Mycobacterium tuberculosis growth inhibition, primary screen (AID 1259343). Conditions: inhibition: at 10 µM, active compounds read high; outcome: 10 uM.
On to `Nc1[nH]n(-c2ccccc2)c(=O)c1N=Nc1cccc2ccccc12`, for which the inhibition is 56.7% (active).

Turning to `COc1ccccc1CCNc1nncc(-c2ccccc2)n1`, the inhibition entry was “inactive”.

Take `COc1cc(C(=O)Nc2cc(C3CC3)nn2-c2nc(C)cc(=O)[nH]2)cc(OC)c1OC`: the inhibition was 101% (active).

Consider `O=C(Nc1nc(-c2c[nH]c3ccccc23)cs1)c1ccc(F)cc1Cl`, for which the inhibition is 17%.

On to `O=C(NCc1ccc(Cl)cc1)c1cncn1-c1ccc(-c2ccc(F)c(F)c2)cc1`, for which the inhibition is -2.19%.

As to `COc1ccc(NC(=O)N2CCCC(C(=O)c3cccc(OC(C)C)c3)C2)cc1OC` (configuration not stated), the inhibition was 19%.

Regarding `CCCCS(=O)(=O)NCCOc1ccc(C)cc1`, the inhibition was 75% (active).

Take `O=C1c2cccc(O)c2CCN1Cc1ccc(Cl)cc1`: the inhibition is 58% (active).

For `COC(=O)c1ccc(CSC(=S)N(C)C)cc1`, the inhibition is 82.1% (active).

Take `Nc1ccc(-n2cnc3ccccc32)cc1`: the inhibition is 90.2% (active).

Consider `CSc1cccc(NC(=O)Cc2csc(N3CCCC3=O)n2)c1`, for which the inhibition is 70.3% (active).

For the compound `CCNC(=O)CCC(=O)Nc1ccc(OC2CCCC2)c(F)c1`, the inhibition is 92.8% (active).

For `Fc1ccc(Cn2nnc3c(SCc4ccccc4)ncnc32)cc1`, the inhibition was 93.4% (active).

Regarding `OC(C#Cc1ccccc1)c1ncc(-c2ccccc2)[nH]1` (configuration not stated), the inhibition is 20.7%.

Take `COc1ccc(CC(=O)Nc2cc(-c3cccs3)nn2-c2nc(C)cc(=O)[nH]2)cc1`: the inhibition was 99.4% (active).

With `Cc1cc(S(=O)(=O)Nc2ccc(F)c(Cl)c2)c(C)s1`, the inhibition was 30.5%.

For the compound `COc1cccc(Nc2nccc3c2cc(-c2ccccc2)n3C)c1`, the inhibition is 87.3% (active).

As to `Clc1ccc2nc(SCCC3CCCCC3)[nH]c2c1`, the inhibition is 23.7%.

Take `CN(c1ccccc1)c1nnc(C(O)c2cc(F)c(F)c(F)c2)s1` (configuration not stated): the inhibition is 69.1% (active).

For `CCCCn1c(=O)[nH]c(=O)c2c1nc(COC(=O)C1CC1)n2C`, the inhibition is 12.4%.

As to `Cc1cc(NC(=O)c2ccccc2)n(-c2nc3c(c(=O)[nH]2)CCC3)n1`, the inhibition was -26.4%.

Consider `CN(Cc1cccc(O)c1)c1nccc(CCC(F)(F)F)n1`, for which the inhibition is 54.8% (active).

In the case of `O=C1c2ccccc2NC2(CCCC2)N1CC(F)(F)F`, the inhibition was 85.2% (active).

As to `O=C(c1csc(-c2cccnc2)n1)N1CCOC(c2ccc(Cl)cc2)C1` (configuration not stated), the inhibition is 61% (active).

`O=C(NC(C1CC1)C1CC1)C1CC(c2ccc(Cl)s2)=NO1` (configuration not stated): the inhibition was -31.9%.

Take `CSc1cccc(NC(=O)c2cc(=O)c(OCc3ccc(F)cc3)c[nH]2)c1`: the inhibition is 85.5% (active).

On to `Oc1ccc(N=Nc2ccc3c(c2)OCO3)c2ccccc12`, for which the inhibition is -28.6%.
